Holding throughout (assay): DAPPL (digital affinity profiling via proximity ligation, sequencing); 10 mM Tris-HCl pH 7.5, 50 mM NaCl, 1 mM DTT, 4% glycerol, room temperature, 30 min; GST-TFs on glutathione beads, 16-mer random dsDNA library, 0.1% formaldehyde crosslink after washing; high values mean tight binding
Conditions in all cases: protein: recombinant; tags: N-terminal GST; dsDNA, one strand shown

Test [1] deals with T1, ERF (Homo sapiens, UniProt P50548 1-548).
T1 sequence: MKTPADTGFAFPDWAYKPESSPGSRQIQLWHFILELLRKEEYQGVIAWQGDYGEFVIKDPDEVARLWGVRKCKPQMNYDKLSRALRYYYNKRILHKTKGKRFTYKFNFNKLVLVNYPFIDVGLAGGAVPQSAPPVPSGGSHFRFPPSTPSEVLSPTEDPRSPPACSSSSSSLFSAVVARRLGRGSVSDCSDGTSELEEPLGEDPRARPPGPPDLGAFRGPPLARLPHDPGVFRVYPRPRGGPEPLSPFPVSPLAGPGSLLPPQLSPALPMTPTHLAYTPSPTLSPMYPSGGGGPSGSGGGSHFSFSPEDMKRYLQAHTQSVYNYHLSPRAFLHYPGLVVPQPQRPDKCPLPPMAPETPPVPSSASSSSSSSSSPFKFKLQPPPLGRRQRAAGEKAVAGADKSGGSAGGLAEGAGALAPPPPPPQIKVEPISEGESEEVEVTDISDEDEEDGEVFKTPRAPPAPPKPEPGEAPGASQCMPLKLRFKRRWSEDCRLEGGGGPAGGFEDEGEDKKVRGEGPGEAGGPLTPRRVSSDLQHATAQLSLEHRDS
The method in brief:
(§1)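 Sequencing on an Illumina NextSeq500 followed washing, crosslinking with 0.1% formaldehyde, proximity ligation (BsaI/T4 ligase, 1 h, 37 °C) and PCR amplification of pools that had been incubated for 30 min at room temperature with 200 nmole of a random double-stranded 16-mer DNA library in Tris/NaCl/DTT/glycerol buffer. Each pool held DNA-barcoded human transcription factors, expressed in yeast as GST fusions and captured on glutathione beads, plus a tag-only sample. Binding signal is a hexamer's read frequency for a factor divided by its frequency in the tag-only sample.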

The target in test [2] is T2, ETV3L (Homo sapiens, UniProt Q6ZN32 1-361).
T2 sequence: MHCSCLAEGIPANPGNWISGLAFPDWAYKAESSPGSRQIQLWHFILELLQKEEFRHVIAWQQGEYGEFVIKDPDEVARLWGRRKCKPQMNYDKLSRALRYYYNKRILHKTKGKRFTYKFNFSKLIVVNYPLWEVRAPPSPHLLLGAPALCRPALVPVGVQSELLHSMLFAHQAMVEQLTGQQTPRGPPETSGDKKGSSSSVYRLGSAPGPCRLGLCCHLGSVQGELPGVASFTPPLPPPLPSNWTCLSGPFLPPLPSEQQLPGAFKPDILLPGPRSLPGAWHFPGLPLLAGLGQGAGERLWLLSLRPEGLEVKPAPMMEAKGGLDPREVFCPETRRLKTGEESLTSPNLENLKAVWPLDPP
Summed up: as §1

Test [3] has as its target T3, ETS2 (Homo sapiens, UniProt P15036 1-469).
T3 sequence: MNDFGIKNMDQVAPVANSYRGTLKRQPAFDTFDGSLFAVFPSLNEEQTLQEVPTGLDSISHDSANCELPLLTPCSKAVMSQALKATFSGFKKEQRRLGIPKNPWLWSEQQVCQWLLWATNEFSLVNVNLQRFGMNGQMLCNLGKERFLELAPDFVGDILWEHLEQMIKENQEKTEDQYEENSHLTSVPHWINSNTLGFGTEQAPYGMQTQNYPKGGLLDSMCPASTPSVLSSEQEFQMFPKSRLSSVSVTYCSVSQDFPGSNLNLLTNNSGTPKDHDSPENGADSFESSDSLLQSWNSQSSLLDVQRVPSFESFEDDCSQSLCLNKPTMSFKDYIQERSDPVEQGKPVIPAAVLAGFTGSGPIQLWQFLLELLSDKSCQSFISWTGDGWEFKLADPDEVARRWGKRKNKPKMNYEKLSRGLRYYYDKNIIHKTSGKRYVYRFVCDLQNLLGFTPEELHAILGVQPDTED
Summed up:
as §1

The target of test [4] is T4, SPDEF (Homo sapiens, UniProt O95238 1-335).
T4 sequence: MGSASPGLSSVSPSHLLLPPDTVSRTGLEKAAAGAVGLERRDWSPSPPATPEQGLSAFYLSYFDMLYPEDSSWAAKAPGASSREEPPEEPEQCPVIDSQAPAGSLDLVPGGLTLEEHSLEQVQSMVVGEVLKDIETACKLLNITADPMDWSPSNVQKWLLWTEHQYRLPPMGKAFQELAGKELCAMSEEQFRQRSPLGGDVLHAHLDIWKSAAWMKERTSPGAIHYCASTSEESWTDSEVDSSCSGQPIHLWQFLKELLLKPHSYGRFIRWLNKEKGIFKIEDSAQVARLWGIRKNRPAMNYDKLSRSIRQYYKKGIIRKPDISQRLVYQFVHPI
Summed up: as §1

In test [5] the target is T5, ETV7 (Homo sapiens, UniProt Q9Y603 1-341).
T5 sequence: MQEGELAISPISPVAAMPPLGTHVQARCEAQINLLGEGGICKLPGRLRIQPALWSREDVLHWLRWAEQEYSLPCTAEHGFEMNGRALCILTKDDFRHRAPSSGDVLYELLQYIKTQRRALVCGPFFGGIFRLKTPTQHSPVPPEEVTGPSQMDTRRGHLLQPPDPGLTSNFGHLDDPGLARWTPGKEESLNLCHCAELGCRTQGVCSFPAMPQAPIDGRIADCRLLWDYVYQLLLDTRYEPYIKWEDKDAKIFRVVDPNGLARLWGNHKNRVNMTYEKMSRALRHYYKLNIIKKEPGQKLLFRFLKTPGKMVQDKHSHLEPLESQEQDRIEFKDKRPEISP
Summed up: as §1

Test [6] concerns the target T6, ELF5 (Homo sapiens, UniProt Q9UKW6-2 1-255).
T6 sequence: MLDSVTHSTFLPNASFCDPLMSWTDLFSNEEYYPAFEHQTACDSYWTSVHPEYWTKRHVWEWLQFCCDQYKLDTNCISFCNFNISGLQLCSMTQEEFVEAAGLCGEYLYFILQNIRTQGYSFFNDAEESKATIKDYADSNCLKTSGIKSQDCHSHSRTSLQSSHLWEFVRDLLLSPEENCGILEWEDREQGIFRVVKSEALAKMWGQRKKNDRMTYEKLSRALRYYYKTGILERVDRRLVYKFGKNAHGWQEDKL
The method in brief:
as §1

Test [7] deals with T7, ETV3 (Homo sapiens, UniProt P41162-2 1-143).
T7 sequence: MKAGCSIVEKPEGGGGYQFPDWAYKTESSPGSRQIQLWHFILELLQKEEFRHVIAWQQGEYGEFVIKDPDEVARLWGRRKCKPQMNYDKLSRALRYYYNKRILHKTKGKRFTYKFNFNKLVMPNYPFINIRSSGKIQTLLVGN
The method in brief: as §1

For test [8], the target named is ETV6 (Homo sapiens, UniProt P41212 1-452). Summed up: as §1
Sequence of ETV6 (P41212 whole entry): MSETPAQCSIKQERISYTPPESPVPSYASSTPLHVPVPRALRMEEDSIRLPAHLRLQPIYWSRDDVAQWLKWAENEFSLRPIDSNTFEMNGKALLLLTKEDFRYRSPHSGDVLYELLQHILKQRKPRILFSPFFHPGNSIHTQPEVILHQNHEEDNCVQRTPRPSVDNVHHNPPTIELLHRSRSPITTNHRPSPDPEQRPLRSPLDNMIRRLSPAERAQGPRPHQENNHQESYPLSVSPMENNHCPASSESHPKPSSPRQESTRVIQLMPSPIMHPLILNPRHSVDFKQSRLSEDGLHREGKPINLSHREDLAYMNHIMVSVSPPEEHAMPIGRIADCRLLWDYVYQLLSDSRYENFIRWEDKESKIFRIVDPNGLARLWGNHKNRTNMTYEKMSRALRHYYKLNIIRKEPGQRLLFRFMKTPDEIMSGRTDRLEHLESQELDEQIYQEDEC

With CCGCGC, the binding signal was 1.23 fold enrichment (6-mer frequency, TF over GST control) in test [1]; 1.08 fold enrichment (6-mer frequency, TF over GST control) in test [2]; 1.21 fold enrichment (6-mer frequency, TF over GST control) in test [3]; 1.17 fold enrichment (6-mer frequency, TF over GST control) in test [4]; 1.06 fold enrichment (6-mer frequency, TF over GST control) in test [5]; 1.18 fold enrichment (6-mer frequency, TF over GST control) in test [6]. Also, the binding signal was 1.19 fold enrichment (6-mer frequency, TF over GST control) in test [7] and 1.15 fold enrichment (6-mer frequency, TF over GST control) in test [8].
CGTACC: the binding signal in test [1] was 1.12 fold enrichment (6-mer frequency, TF over GST control); in test [2], 1.13 fold enrichment (6-mer frequency, TF over GST control); in test [3], 1.15 fold enrichment (6-mer frequency, TF over GST control); in test [4], 1.17 fold enrichment (6-mer frequency, TF over GST control); in test [5], 1.1 fold enrichment (6-mer frequency, TF over GST control); in test [6] it was 1.19 fold enrichment (6-mer frequency, TF over GST control). The binding signal in test [7] is 1.03 fold enrichment (6-mer frequency, TF over GST control); in test [8], 1.16 fold enrichment (6-mer frequency, TF over GST control).
Regarding CTGAAG, the binding signal in test [1] was 1.26 fold enrichment (6-mer frequency, TF over GST control); in test [2], 1.09 fold enrichment (6-mer frequency, TF over GST control); in test [3] it was 1.22 fold enrichment (6-mer frequency, TF over GST control); in test [4], 1.15 fold enrichment (6-mer frequency, TF over GST control); in test [5] it was 1.07 fold enrichment (6-mer frequency, TF over GST control); in test [6], 1.06 fold enrichment (6-mer frequency, TF over GST control). The binding signal is 1.05 fold enrichment (6-mer frequency, TF over GST control) in test [7] and 1.05 fold enrichment (6-mer frequency, TF over GST control) in test [8].
Consider GTACTA, for which the binding signal is 1.21 fold enrichment (6-mer frequency, TF over GST control) in test [1]; 1.05 fold enrichment (6-mer frequency, TF over GST control) in test [2]; 1.13 fold enrichment (6-mer frequency, TF over GST control) in test [3]; 1.1 fold enrichment (6-mer frequency, TF over GST control) in test [4]; 1.09 fold enrichment (6-mer frequency, TF over GST control) in test [5]; 1.13 fold enrichment (6-mer frequency, TF over GST control) in test [6]. For the same sequence, the binding signal in test [7] is 1.09 fold enrichment (6-mer frequency, TF over GST control); in test [8], 1.15 fold enrichment (6-mer frequency, TF over GST control).
On to TGCCTA, for which the binding signal in test [1] is 1.09 fold enrichment (6-mer frequency, TF over GST control); in test [2], 1.16 fold enrichment (6-mer frequency, TF over GST control); in test [3] it was 1.16 fold enrichment (6-mer frequency, TF over GST control); in test [4] it was 1.03 fold enrichment (6-mer frequency, TF over GST control); in test [5], 1.01 fold enrichment (6-mer frequency, TF over GST control); in test [6] it was 1 fold enrichment (6-mer frequency, TF over GST control). Further, the binding signal in test [7] is 1.07 fold enrichment (6-mer frequency, TF over GST control); in test [8], 1.07 fold enrichment (6-mer frequency, TF over GST control).
In the case of CATCCG, the binding signal is 1.86 fold enrichment (6-mer frequency, TF over GST control) in test [1]; 2.11 fold enrichment (6-mer frequency, TF over GST control) in test [2]; 2.16 fold enrichment (6-mer frequency, TF over GST control) in test [3]; 3.63 fold enrichment (6-mer frequency, TF over GST control) in test [4]; 1.96 fold enrichment (6-mer frequency, TF over GST control) in test [5]; 2.53 fold enrichment (6-mer frequency, TF over GST control) in test [6]. Moreover, the binding signal in test [7] was 2.43 fold enrichment (6-mer frequency, TF over GST control); in test [8], 2.03 fold enrichment (6-mer frequency, TF over GST control).
CCTGCA: the binding signal in test [1] was 1.08 fold enrichment (6-mer frequency, TF over GST control); in test [2], 1.32 fold enrichment (6-mer frequency, TF over GST control); in test [3], 1.26 fold enrichment (6-mer frequency, TF over GST control); in test [4] it was 1.37 fold enrichment (6-mer frequency, TF over GST control); in test [5], 1.24 fold enrichment (6-mer frequency, TF over GST control); in test [6], 1.3 fold enrichment (6-mer frequency, TF over GST control). The binding signal in test [7] is 1.22 fold enrichment (6-mer frequency, TF over GST control); in test [8] it was 1.28 fold enrichment (6-mer frequency, TF over GST control).
As to GTCACA, the binding signal is 1.11 fold enrichment (6-mer frequency, TF over GST control) in test [1]; 1.08 fold enrichment (6-mer frequency, TF over GST control) in test [2]; 1.14 fold enrichment (6-mer frequency, TF over GST control) in test [3]; 1.08 fold enrichment (6-mer frequency, TF over GST control) in test [4]; 1.09 fold enrichment (6-mer frequency, TF over GST control) in test [5]; 1.06 fold enrichment (6-mer frequency, TF over GST control) in test [6]. In addition, the binding signal was 1.01 fold enrichment (6-mer frequency, TF over GST control) in test [7] and 1.06 fold enrichment (6-mer frequency, TF over GST control) in test [8].

The values are drawn from PMC7862700, “An all-to-all approach to the identification of sequence-specific readers for epigenetic DNA modifications on cytosine”.
